The source of these data is PubChem BioAssay.

Values without a mark were called inactive. Unless noted, how the calls were made is not given here.
Further: test concentration not given here.

The target in one assay is Dihydroorotate dehydrogenase (quinone), mitochondrial (Plasmodium falciparum (isolate 3D7)) (UniProt Q08210). Kind of assay: PfDHODH enzyme inhibitors, primary screen, biochemical, C-terminal His tag, absorbance 600 nm (AID 1175).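 Further: recombinant parasite enzyme with a five histidine tag at its C terminus.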 The following applies: DCIP absorbance 600 nm, higher = more signal, called active from +8 up or from −8 down.
Dihydroorotate dehydrogenase (quinone), mitochondrial (Plasmodium falciparum (isolate 3D7)), sequence (Q08210 whole entry, looked up): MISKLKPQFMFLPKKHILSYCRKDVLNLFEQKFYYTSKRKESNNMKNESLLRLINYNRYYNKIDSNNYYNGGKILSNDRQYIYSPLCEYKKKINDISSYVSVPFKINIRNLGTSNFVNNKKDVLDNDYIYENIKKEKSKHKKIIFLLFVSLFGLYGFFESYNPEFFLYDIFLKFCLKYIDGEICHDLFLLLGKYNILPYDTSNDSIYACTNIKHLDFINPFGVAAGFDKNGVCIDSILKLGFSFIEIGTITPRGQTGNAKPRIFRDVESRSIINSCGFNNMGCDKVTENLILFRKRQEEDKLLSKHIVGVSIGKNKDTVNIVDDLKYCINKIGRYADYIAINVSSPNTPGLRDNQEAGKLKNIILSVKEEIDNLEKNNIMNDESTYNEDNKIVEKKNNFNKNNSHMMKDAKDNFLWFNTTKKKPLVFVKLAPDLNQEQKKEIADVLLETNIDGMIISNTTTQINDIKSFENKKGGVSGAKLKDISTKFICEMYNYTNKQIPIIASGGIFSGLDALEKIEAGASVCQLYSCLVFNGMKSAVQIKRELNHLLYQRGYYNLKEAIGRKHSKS
Turning to `[N-]=[N+]=NCc1ccccc1C[C@@]1(C(=O)N2CCCCC2)N=C(c2ccc(OCCCO)cc2)O[C@@H]1c1ccccc1CN=[N+]=[N-]`, the composite z-score was 0.669.
Same read-out and setting: next, `COC(=O)[C@@]1(Cc2ccc(OC)cc2)[C@H]2c3cc(C(=O)N4CCCC4)n(Cc4ccc(S(C)(=O)=O)cc4)c3C[C@H]2CN1C(=O)c1ccccc1`: -1.16; `CCOC(=O)C[C@H]1[C@H](OC(=O)c2ccc(C(=O)c3ccccc3)cc2)[C@@H](NC(=O)CC(C)C)c2cc(OCCCO)ccc2N1C(=O)Cc1ccc(OC)cc1`: 0.166; `O=C1C2C=CC(C(O)c3ccco3)N(Nc3ccccc3)C2C(=O)N1c1ccccc1` (centres undefined): 1.05.
For the molecule `Cc1ccc(F)cc1S(=O)(=O)N[C@@H]1CCN(Cc2cccc3[nH]ccc23)C1`, the composite z-score is 0.31.
Same read-out and setting: next, `CCOC(=O)C1=C[C@@H](c2ccccc2)N(S(=O)(=O)c2ccc(C)cc2)[C@H]1c1ccccc1`: -0.629; `COCCOC(=O)N1C(=O)[C@@]2(c3cc(C#CCC(C(=O)OC)C(=O)OC)ccc31)[C@H](c1ccc(OCCO)cc1)N1[C@H](c3ccccc3)[C@H](c3ccccc3)OC(=O)[C@H]1[C@@H]2C(=O)Nc1nc2ccccc2s1`: -1.53.
Still for that read-out and setting: the same measure for `COC(=O)[C@@]1(Cc2ccccc2CN=[N+]=[N-])N=C(c2ccc(OCCCO)cc2)O[C@H]1c1ccccc1`: 1.09; for `COC(=O)C(CC#Cc1ccc2c(c1)[C@]1(C(=O)N2)[C@H](c2ccc(OCCO)cc2)N2[C@H](c3ccccc3)[C@H](c3ccccc3)OC(=O)[C@H]2[C@@H]1C(=O)N1CCN(c2ncccn2)CC1)C(=O)OC`: -6.39; for `CCCCCCCCCCC(O)C1C=CC2C(=O)N(C)C(=O)C2N1Nc1cc(OC)c(OC)c(OC)c1` (centres undefined): -1.3.
On to `C=CCC(OC(C)=O)[C@@H]1[C@@H](N(Cc2ccc(-c3ccccc3)cc2)C(=O)c2ccc(C)cc2)c2cc(OCCCO)ccc2N1C(=O)Cc1ccc2ccccc2c1` (some centres undefined), for which the composite z-score is -1.
Same read-out and setting: the same measure for `Cc1cccc([C@H]2C[C@H]3C(Br)=C[C@@H]2C(=O)[C@]32CO2)c1`: 0.288; for `O=C(O)[C@H]1C[C@H]2C(=O)N[C@@H](Cc3ccccc3)C(=O)N2[C@H]1c1cccc(OCCO)c1`: -1.98; for `Cc1cccc([C@H]2C[C@H]3C(I)=C[C@@H]2C(=O)[C@]32CO2)c1`: 0.284.
The same measure, in the same setting: the same measure for `COc1cc(NN2C(C(O)c3ccc(I)cc3)C=CC3C(=O)N(c4ccccc4)C(=O)C32)cc(OC)c1OC` (centres undefined): -0.755; for `CCN(CC)c1ccc(N2CC=CC34O[C@@H]5/C=C\CCC(C)OC(=O)C5[C@H]3C(=O)N(C(C)CO)[C@@H]4C2=O)cc1` (some centres undefined): 0.881; for `C=CC[C@H](OC(=O)Nc1ccc(SC)cc1)c1ccc(OCCO)cc1`: -1.51.
On the same count and under the same terms, the same measure for `COCCOC(=O)N1C(=O)[C@@]2(c3cc(C#CCCO)ccc31)[C@H](c1ccccc1OCCO)N1[C@H](c3ccccc3)[C@H](c3ccccc3)OC(=O)[C@H]1[C@@H]2C(=O)N1CCCCCCC1`: 0.495; for `CC(C)C(=C=CC[C@H](O)c1cccc(OCCO)c1)CCO`: -0.131; for `CCCCNC(=O)c1ccc(C#C[Si](C(C)C)(C(C)C)C(C)C)c(OC(C)=O)c1`: -1.29.
For `C[C@@]12COC[C@]13C=C(Br)[C@H](C2)[C@@]1(CO1)C3=O`, the composite z-score was -0.658.
As for `CC(C)[C@H]1NC(=O)[C@@]23C(=O)N[C@@H](Cc4ccccc4)C2[C@H](C)[C@@]2(C)O[C@H]2C3/C=C/CCC/C=C/CNC(=O)[C@H](Cc2ccccc2)NC1=O` (some centres undefined), the composite z-score is 0.112.
Turning to `COCCCNC(=O)[C@@]1(Sc2ccc(C)cc2)CC(=O)N(C(C)C)[C@@H]1c1ccc(CO)cc1I`, the composite z-score is -0.642.
The same measure, in the same setting: next, `CN(C)CCCCNC(=O)[C@H]1C[C@H]2C(=O)N[C@@H](CCCC[N+](C)(C)C)C(=O)N2[C@H]1c1ccc(O)cc1`: -0.308.

Tested on in a further assay: not listed separately
The experiment in a line: P. aeruginosa biofilm formation inhibitors, primary screen, strain PAO1, LB-PBS medium, absorbance 600 nm (AID 1176). The following applies: P. aeruginosa PAO1 growth/biofilm, A600, 12 h; higher = more signal.
With `COc1cc2c(cc1O)C(c1cccs1)N(Cc1sc3ccccc3c1Cl)CC2` (centres undefined), the z-score is -0.131.
Consider `CC(C)(C)OC(=O)CC[C@]12N=C(c3ccc(OCCCO)cc3)O[C@H]1c1ccccc1N(Cc1ccccc1)C2=O`, for which the z-score was 0.95.
Same read-out and setting: next, `O=C1C2C=CC(C(O)c3ccc(I)cc3)N(Nc3ccccc3)C2C(=O)N1c1ccccc1` (centres undefined): 1.58; `C=CCN1C(=O)[C@@]2(O[C@@H](CCO)[C@H]([Si](C)(C)c3ccc(OC)cc3)[C@H]2C)c2cc(N3CCOC3=O)ccc21`: 0.519.
On the same count and under the same terms, next, `CCOC(=O)C1=C[C@@H](C(C)(C)C)N(S(=O)(=O)c2ccc(C)cc2)[C@H]1c1cccc(Cl)c1`: 0.16; `CO[C@H]1O[C@H](CO)[C@@H](OC(=O)Nc2cccc(F)c2)[C@H](OC(=O)Nc2ccccc2-c2ccccc2)[C@H]1OC(=O)Nc1ccccc1-c1ccccc1`: 1.16.
On the same count and under the same terms, next, `COCC(=C=CC[C@@H](O)c1ccc(OCCO)cc1)CCO`: 0.424; `C=CCC(OC(C)=O)[C@@H]1[C@@H](N(Cc2ccc(-c3cccc(C(F)(F)F)c3)o2)C(=O)Cc2ccc(OC)cc2)c2cc(OCCCO)ccc2N1C(=O)Cc1ccc2ccccc2c1` (some centres undefined): -0.628.
For `CN1C(=O)[C@@H]2[C@@H](CC(COc3ccccc3)=C([C@H](O)CCc3ccccc3)[C@@H]2CO)C1=O`, the z-score was -0.104.
Still for that read-out and setting: the same measure for `COc1cc(NN2C(C(O)C3CCCCC3)C=CC3C(=O)N(C)C(=O)C32)cc(OC)c1OC` (centres undefined): 0.462; for `C=CCC(OC(C)=O)[C@@H]1[C@@H](N(Cc2cccc3ccccc23)C(=O)c2ccc(-c3ccccc3)cc2)c2cc(OCCCO)ccc2N1C(=O)c1ccc(-c2ccccc2)cc1` (some centres undefined): 0.055.
Turning to `[N-]=[N+]=NCc1ccccc1C[C@@]1(C(=O)N2CCCCC2)N=C(c2ccc(OCCCO)cc2)O[C@@H]1c1ccccc1CN=[N+]=[N-]`, the z-score was 1.87.
Regarding `COC(=O)[C@@]1(Cc2ccc(OC)cc2)[C@H]2c3cc(C(=O)N4CCCC4)n(Cc4ccc(S(C)(=O)=O)cc4)c3C[C@H]2CN1C(=O)c1ccccc1`, the z-score was 0.122.
With `CCOC(=O)C[C@H]1[C@H](OC(=O)c2ccc(C(=O)c3ccccc3)cc2)[C@@H](NC(=O)CC(C)C)c2cc(OCCCO)ccc2N1C(=O)Cc1ccc(OC)cc1`, the z-score is 0.608.
Same read-out and setting: the same measure for `O=C1C2C=CC(C(O)c3ccco3)N(Nc3ccccc3)C2C(=O)N1c1ccccc1` (centres undefined): -0.283; for `Cc1ccc(F)cc1S(=O)(=O)N[C@@H]1CCN(Cc2cccc3[nH]ccc23)C1`: 0.343.
The same measure, in the same setting: the same measure for `CCOC(=O)C1=C[C@@H](c2ccccc2)N(S(=O)(=O)c2ccc(C)cc2)[C@H]1c1ccccc1`: 0.878; for `COCCOC(=O)N1C(=O)[C@@]2(c3cc(C#CCC(C(=O)OC)C(=O)OC)ccc31)[C@H](c1ccc(OCCO)cc1)N1[C@H](c3ccccc3)[C@H](c3ccccc3)OC(=O)[C@H]1[C@@H]2C(=O)Nc1nc2ccccc2s1`: 3.58.
In the case of `COC(=O)[C@@]1(Cc2ccccc2CN=[N+]=[N-])N=C(c2ccc(OCCCO)cc2)O[C@H]1c1ccccc1`, the z-score is 1.83.
Regarding `COC(=O)C(CC#Cc1ccc2c(c1)[C@]1(C(=O)N2)[C@H](c2ccc(OCCO)cc2)N2[C@H](c3ccccc3)[C@H](c3ccccc3)OC(=O)[C@H]2[C@@H]1C(=O)N1CCN(c2ncccn2)CC1)C(=O)OC`, the z-score is 3.09.
Same read-out and setting: next, `CCCCCCCCCCC(O)C1C=CC2C(=O)N(C)C(=O)C2N1Nc1cc(OC)c(OC)c(OC)c1` (centres undefined): 0.971; `C=CCC(OC(C)=O)[C@@H]1[C@@H](N(Cc2ccc(-c3ccccc3)cc2)C(=O)c2ccc(C)cc2)c2cc(OCCCO)ccc2N1C(=O)Cc1ccc2ccccc2c1` (some centres undefined): 0.219.
The same measure, in the same setting: next, `Cc1cccc([C@H]2C[C@H]3C(Br)=C[C@@H]2C(=O)[C@]32CO2)c1`: 0.142; `O=C(O)[C@H]1C[C@H]2C(=O)N[C@@H](Cc3ccccc3)C(=O)N2[C@H]1c1cccc(OCCO)c1`: -0.295; `Cc1cccc([C@H]2C[C@H]3C(I)=C[C@@H]2C(=O)[C@]32CO2)c1`: 0.531.
On the same count and under the same terms, the same measure for `COc1cc(NN2C(C(O)c3ccc(I)cc3)C=CC3C(=O)N(c4ccccc4)C(=O)C32)cc(OC)c1OC` (centres undefined): 0.835; for `CCN(CC)c1ccc(N2CC=CC34O[C@@H]5/C=C\CCC(C)OC(=O)C5[C@H]3C(=O)N(C(C)CO)[C@@H]4C2=O)cc1` (some centres undefined): -1.28.
With `C=CC[C@H](OC(=O)Nc1ccc(SC)cc1)c1ccc(OCCO)cc1`, the z-score is 0.119.
As for `COCCOC(=O)N1C(=O)[C@@]2(c3cc(C#CCCO)ccc31)[C@H](c1ccccc1OCCO)N1[C@H](c3ccccc3)[C@H](c3ccccc3)OC(=O)[C@H]1[C@@H]2C(=O)N1CCCCCCC1`, the z-score is 1.32.
For `CC(C)C(=C=CC[C@H](O)c1cccc(OCCO)c1)CCO`, the z-score was -0.0464.
For `CCCCNC(=O)c1ccc(C#C[Si](C(C)C)(C(C)C)C(C)C)c(OC(C)=O)c1`, the z-score was -0.623.
On the same count and under the same terms, the same measure for `C[C@@]12COC[C@]13C=C(Br)[C@H](C2)[C@@]1(CO1)C3=O`: -0.259; for `CC(C)[C@H]1NC(=O)[C@@]23C(=O)N[C@@H](Cc4ccccc4)C2[C@H](C)[C@@]2(C)O[C@H]2C3/C=C/CCC/C=C/CNC(=O)[C@H](Cc2ccccc2)NC1=O` (some centres undefined): -0.471.
With `COCCCNC(=O)[C@@]1(Sc2ccc(C)cc2)CC(=O)N(C(C)C)[C@@H]1c1ccc(CO)cc1I`, the z-score is 0.394.
For `CN(C)CCCCNC(=O)[C@H]1C[C@H]2C(=O)N[C@@H](CCCC[N+](C)(C)C)C(=O)N2[C@H]1c1ccc(O)cc1`, the z-score is -1.16.
